Bioassay records as filed in PubChem BioAssay.
Rows were chosen to be rich in hits. Some 12% of all compounds tested hit in one or more screens of this group.
JMJD2A Tudor inh – qHTS Assay for Inhibitors of JMJD2A-Tudor Domain; Lysine-specific demethylase 4A (Homo sapiens), O75164; AlphaScreen JMJD2A-Tudor / H3K4me3 peptide binding; Potency, µM (highest dose often 114 µM), usual class: inhibitors; 390,000 tested, 4.4% active; AID 504339, 2011; also: nearly all actives have a fitted effect of over 50% in size
HP1b binding inh – HTS for Inhibitors of HP1-beta Chromodomain Interactions with Methylated Histone Tails; Potency, µM (doses to about 114 µM), most hits filed as inhibitors; AID 540317, 2011; 390,000 tested, 0.56% active; AlphaScreen HP1-beta / biotin-H3K9me3 peptide binding; Chromobox protein homolog 1 (Homo sapiens), P83916; also: nearly all actives have a fitted effect of over 70% in size
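HP1-beta protein (50 nM final) preincubated 30 min at room temperature with biotinylated H3(1-18)K9me3 peptide (50 nM) in PBS pH 7.4, 0.01% Tween-20, then compound added for 30 min. AlphaScreen streptavidin donor/nickel chelate acceptor beads (10 ug/mL final), 30 min dark, luminescence read.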
L3MBTL1 block – qHTS Assay for the Inhibitors of L3MBTL1; Lethal(3)malignant brain tumor-like protein 1 (Homo sapiens), Q9Y468; AlphaScreen L3MBTL1–H3K9me1 peptide binding; Potency, µM (series often up to 57.1 µM), most hits filed as inhibitors; 230,000 tested, 0.66% active; AID 485360, 2010; also: nearly all actives have a fitted effect of over 60% in size
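Displacement of a biotinylated histone H3(1-15) peptide monomethylated at Lys9 (75 nM) from L3MBTL1 (50 nM) was measured by AlphaScreen after a 30 min room-temperature compound incubation; cefsulodin titration served as intraplate control.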
G9a block – qHTS Assay for Inhibitors of Histone Lysine Methyltransferase G9a; G9a H3K9 monomethylation, AlphaScreen, 2 h; Potency, µM (titrated, usually from 102 µM), actives largely listed as inhibitors; 350,000 tested, 8.8% active; AID 504332, 2011; also: nearly all actives have a fitted effect of over 75% in size
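Compounds were preincubated with 20 nM G9a for 15 min, after which biotinylated H3K9 peptide (500 nM) and SAM (20 uM) started a 2 h room-temperature reaction. Monomethylated product was quantified by antibody-based AlphaScreen chemiluminescence.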
BAZ2B block – qHTS Assay for Inhibitors of BAZ2B; AlphaScreen BAZ2B-H3K14Ac peptide displacement; 360,000 tested, 4.4% active; Potency, µM (series often up to 114 µM), hits mostly inhibitors; also: nearly all actives have a fitted effect of over 60% in size
Target sequence (Q9UIF8 whole entry, looked up): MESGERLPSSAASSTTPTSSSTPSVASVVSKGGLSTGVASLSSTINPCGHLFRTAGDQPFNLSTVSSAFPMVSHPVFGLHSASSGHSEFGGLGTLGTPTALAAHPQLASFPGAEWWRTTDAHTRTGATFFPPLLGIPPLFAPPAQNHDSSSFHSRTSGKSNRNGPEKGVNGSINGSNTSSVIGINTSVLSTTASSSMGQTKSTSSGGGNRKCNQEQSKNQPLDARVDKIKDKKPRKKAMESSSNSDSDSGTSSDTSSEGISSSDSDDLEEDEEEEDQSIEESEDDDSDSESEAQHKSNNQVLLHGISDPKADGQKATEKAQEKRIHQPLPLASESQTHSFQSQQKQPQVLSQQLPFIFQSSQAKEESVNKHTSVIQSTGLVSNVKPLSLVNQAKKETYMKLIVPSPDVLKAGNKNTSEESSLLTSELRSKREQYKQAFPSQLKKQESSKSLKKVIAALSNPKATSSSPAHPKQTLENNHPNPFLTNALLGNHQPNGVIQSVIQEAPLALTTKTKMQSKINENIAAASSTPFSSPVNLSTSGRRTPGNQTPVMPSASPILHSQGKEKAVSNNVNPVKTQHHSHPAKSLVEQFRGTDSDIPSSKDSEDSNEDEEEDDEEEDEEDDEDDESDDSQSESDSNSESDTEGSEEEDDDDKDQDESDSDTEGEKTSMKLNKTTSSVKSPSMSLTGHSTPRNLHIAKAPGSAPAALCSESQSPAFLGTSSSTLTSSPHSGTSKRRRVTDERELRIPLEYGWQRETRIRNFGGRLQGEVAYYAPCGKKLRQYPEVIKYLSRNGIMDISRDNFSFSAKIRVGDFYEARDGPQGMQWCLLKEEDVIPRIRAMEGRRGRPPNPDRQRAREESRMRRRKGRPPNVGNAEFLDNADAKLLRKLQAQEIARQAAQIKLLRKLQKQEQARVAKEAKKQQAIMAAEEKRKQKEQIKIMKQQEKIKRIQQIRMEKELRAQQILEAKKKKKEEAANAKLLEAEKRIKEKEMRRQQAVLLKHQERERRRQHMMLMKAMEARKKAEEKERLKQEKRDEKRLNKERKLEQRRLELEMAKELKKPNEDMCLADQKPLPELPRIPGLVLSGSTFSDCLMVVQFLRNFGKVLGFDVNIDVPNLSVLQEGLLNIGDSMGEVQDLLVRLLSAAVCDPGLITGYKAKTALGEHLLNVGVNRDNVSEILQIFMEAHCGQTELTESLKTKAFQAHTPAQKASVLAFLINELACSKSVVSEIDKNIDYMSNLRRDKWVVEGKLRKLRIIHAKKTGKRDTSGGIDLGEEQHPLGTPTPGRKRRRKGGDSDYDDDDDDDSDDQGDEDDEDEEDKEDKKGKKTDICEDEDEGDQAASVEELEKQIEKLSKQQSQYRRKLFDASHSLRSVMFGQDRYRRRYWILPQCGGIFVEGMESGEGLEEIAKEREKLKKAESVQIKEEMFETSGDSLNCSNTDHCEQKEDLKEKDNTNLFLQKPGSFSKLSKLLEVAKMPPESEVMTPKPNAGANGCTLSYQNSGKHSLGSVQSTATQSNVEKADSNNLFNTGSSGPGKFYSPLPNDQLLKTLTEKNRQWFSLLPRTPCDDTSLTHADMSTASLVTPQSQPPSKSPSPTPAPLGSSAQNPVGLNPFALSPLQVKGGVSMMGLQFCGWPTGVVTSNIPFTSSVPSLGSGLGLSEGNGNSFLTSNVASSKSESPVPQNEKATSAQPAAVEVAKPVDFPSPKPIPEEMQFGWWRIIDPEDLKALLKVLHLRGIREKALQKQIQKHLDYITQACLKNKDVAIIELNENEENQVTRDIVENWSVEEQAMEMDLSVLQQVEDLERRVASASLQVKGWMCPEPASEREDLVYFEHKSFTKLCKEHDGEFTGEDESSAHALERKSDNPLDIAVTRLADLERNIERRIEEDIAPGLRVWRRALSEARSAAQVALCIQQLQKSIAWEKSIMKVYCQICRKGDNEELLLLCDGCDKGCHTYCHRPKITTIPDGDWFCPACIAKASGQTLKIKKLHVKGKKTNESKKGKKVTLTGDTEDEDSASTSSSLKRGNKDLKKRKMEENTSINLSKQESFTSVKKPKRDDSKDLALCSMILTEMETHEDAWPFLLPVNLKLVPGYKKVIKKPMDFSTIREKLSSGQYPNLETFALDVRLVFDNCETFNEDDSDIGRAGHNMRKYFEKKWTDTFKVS
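BAZ2B (50 nM) with biotin-H3(5-23)K14Ac peptide (50 nM) in PBS pH 7.4, 0.01% Tween-20, preformed 30 min, then compound 30 min at room temperature; top concentration 110uM. AlphaScreen streptavidin donor/nickel chelate acceptor beads (10 ug/mL final), 20 min dark, signal read.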
Sfp inh – qHTS Assay for Inhibitors of Bacillus subtilis Sfp phosphopantetheinyl transferase (PPTase). 310,000 tested, 3.5% active. Biochemical Sfp PPTase activity, qHTS. Potency, µM, most hits filed as inhibitors;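 also: the enzyme is Sfp with the accession as filed and its product quenches rhodamine fluorescence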
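Compounds were incubated with enzyme (final 15 nM) for 15 min at room temperature before substrate addition started the reaction. Fluorescence at 525 nm excitation, 598 nm emission was recorded immediately and after 30 minutes.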
Of the large screens only hits and unclear results are named; the others gave an inactive call. Calls follow the shape of the dose curve; as a rule, active = well fitted curve in the direction sought with a large enough effect; inconclusive = small, poorly fitted or top-dose-only effect, or another doubt; inactive = no such curve, though single readings can be large; an effect the other way counts as inactive or inconclusive.

COc1ccc(C(=O)/C=C/c2ccc(O)cc2)cc1	none
COC(=O)c1c(NC(=O)/C=C/C(=O)O)sc(C)c1-c1ccc(C)c(C)c1	none
Clc1ccc(C2=NNC(=NCc3ccccc3)SC2)cc1	JMJD2A Tudor inh inconclusive, BAZ2B block inconclusive, Sfp inh inconclusive
C#CCOCCOCCOCCNc1nc(N2CCN(C(=O)CCCCCCCCCCNC(=O)Cn3cc(CCCCCN)nn3)CC2)nc(N2CCN(C(=O)CCCCCCCCCCNC(=O)[C@H]([C@@H](C)CC)n3cc(CCCCN=C(N)N)nn3)CC2)n1	JMJD2A Tudor inh 56µM, HP1b binding inh inconclusive, BAZ2B block 56µM (no result: Sfp inh)
S=C1NC2=C(CCC/C2=C\c2ccc(Cl)cc2)C(c2ccc(Cl)cc2)N1 (stereo not drawn)	L3MBTL1 block inconclusive, Sfp inh 7.9µM (no result: G9a block)
CCOC(=O)c1ccc(N2C(=O)CC(N3CCC(Nc4ccc(F)cc4)CC3)C2=O)cc1 (stereo not drawn)	JMJD2A Tudor inh inconclusive, G9a block 10µM (no result: L3MBTL1 block)
CC(=O)N1CCN(c2ccc(NC(=O)C(c3ccccc3)c3ccccc3)cc2)CC1	JMJD2A Tudor inh inconclusive, G9a block 50.1µM
CCOC(=O)/C=C(\C)Sc1cc(=O)oc2ccccc12	none
CCOC(=O)CN1C(=O)C(O)=C(C(C)=O)C1c1ccccc1 (stereo not drawn)	JMJD2A Tudor inh inconclusive, BAZ2B block 79µM (no result: L3MBTL1 block)
CCCCn1c(N)c(N(CCOC)C(=O)c2ccc(-c3ccc(Cl)cc3)o2)c(=O)[nH]c1=O	G9a block 11.2µM, BAZ2B block inconclusive (no result: Sfp inh)
Cc1ccc(OCc2nc(C#N)c(NCCCn3ccnc3)o2)cc1	G9a block inconclusive, BAZ2B block 50.1µM
Cc1ccccc1OCC(=O)NN1Cc2ccccc2C1=N	none (no result: L3MBTL1 block)
O=C(CSc1nnc2ccc(-c3ccncc3)nn12)Nc1ccc(F)cc1	G9a block 6.31µM (no result: Sfp inh)
CCOc1cc(C=NN=C2c3ccccc3-c3ccccc32)ccc1O	JMJD2A Tudor inh 25µM, HP1b binding inh 50µM (no result: L3MBTL1 block, G9a block, BAZ2B block, Sfp inh)
O=C(Nc1ccn(Cc2c(F)c(F)cc(F)c2F)n1)c1cccc(Cn2cc([N+](=O)[O-])cn2)c1	G9a block inconclusive, Sfp inh 32µM (no result: L3MBTL1 block)
COCCNC(=O)C1CC(c2ccccc2C(F)(F)F)=NO1 (stereo not drawn)	none (no result: Sfp inh)
O=C(CN1C(=O)C2C3c4ccccc4C(c4ccccc43)C2C1=O)Nc1cccc(C(=O)O)c1 (stereo not drawn)	none
Cc1nn(-c2ccccc2)c2c1C(c1ccc(Br)s1)C(C#N)=C(N)O2 (stereo not drawn)	JMJD2A Tudor inh 13µM, HP1b binding inh inconclusive, L3MBTL1 block inconclusive, G9a block 16µM, BAZ2B block 11µM
CCOc1cc(C2C(C(=O)OC)=C(C)NC3=C2C(=O)c2ccccc23)ccc1OC (stereo not drawn)	HP1b binding inh inconclusive, G9a block inconclusive (no result: L3MBTL1 block, Sfp inh)
NC(=S)NCCCC(N)C(=O)O (stereo not drawn)	G9a block 8.9µM (no result: JMJD2A Tudor inh, HP1b binding inh, L3MBTL1 block, BAZ2B block, Sfp inh)
NC(=O)CSc1nnc2ccc(-c3ccc(Cl)cc3)nn12	G9a block 50.1µM, BAZ2B block 89.1µM
CCCc1cc(=O)oc2cc(OCC(=O)Nc3ccccn3)ccc12	none (no result: L3MBTL1 block, G9a block)
O=C1Nc2c(ccc(Cl)c2Cl)C(=O)C1(F)c1ccccc1 (stereo not drawn)	G9a block 45µM
CCC(Sc1nc(-c2ccccc2)c(-c2ccccc2)[nH]1)C(=O)O (stereo not drawn)	G9a block 50µM (no result: L3MBTL1 block)
N/C(=N\N=C\c1ccc2c(c1)OCO2)c1nonc1N	none
CC(C)(C)OC(=O)CC(=O)NNC(=O)c1nc2ccccc2[nH]1	none (no result: HP1b binding inh, L3MBTL1 block, G9a block, BAZ2B block, Sfp inh)
Cc1ccc(O)c(C(=O)C=Cc2ccccc2)c1	JMJD2A Tudor inh 39.8µM, HP1b binding inh inconclusive (no result: L3MBTL1 block, G9a block, BAZ2B block, Sfp inh)
COc1ccc2ccccc2c1CN1CCN(C(=O)c2ccccc2)CC1	G9a block inconclusive, Sfp inh inconclusive
CCOC(=O)c1c(C)[nH]c(C)c1C(=O)COC(=O)/C=C/c1ccccc1[N+](=O)[O-]	JMJD2A Tudor inh 89.1µM, HP1b binding inh inconclusive (no result: G9a block, BAZ2B block, Sfp inh)
Nc1nc2[nH]c(=O)[nH]c2c(=O)[nH]1	none (no result: JMJD2A Tudor inh, HP1b binding inh, L3MBTL1 block, G9a block, BAZ2B block)
COc1ccc(C(=O)NCc2nnnn2-c2ccc(C)c(C)c2)cc1	none (no result: L3MBTL1 block, Sfp inh)
C=CC(=O)Nc1cccc(Oc2ccnc(Nc3ccc(N4CCN(C)CC4)cc3)n2)c1	JMJD2A Tudor inh 44.7µM, HP1b binding inh inconclusive (no result: L3MBTL1 block, G9a block, BAZ2B block, Sfp inh)
